This note sets out measurements from PubChem BioAssay AID488969 (Vanderbilt High Throughput Screening Facility, 2010).

Over roughly 110,000 compounds, “z-score” has its median near -0.1; the highest 2% begin near 2. The full list was thinned out, with the highest values kept by preference. Activity calls are given as the source filed them.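 The calls were made as follows: active = z-score in the third read window above 3 or below -3; inactive = the rest.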

In the assay the target is Metabotropic glutamate receptor 8 (Rattus norvegicus) (UniProt P70579). The experiment in a line: mGluR8 Gi/Go-coupled signaling modulation – cell-based, rat, thallium flux, HTS, primary screen (AID 488969). As to conditions: HEK293 rat mGluR8, GIRK (G protein-gated inwardly rectifying potassium channel) thallium flux, FluoZin2; at 10 µM; stronger effect = higher value; submaximal glutamate (EC20) added with thallium.
Sequence of Metabotropic glutamate receptor 8 (Rattus norvegicus) (P70579 whole entry, looked up): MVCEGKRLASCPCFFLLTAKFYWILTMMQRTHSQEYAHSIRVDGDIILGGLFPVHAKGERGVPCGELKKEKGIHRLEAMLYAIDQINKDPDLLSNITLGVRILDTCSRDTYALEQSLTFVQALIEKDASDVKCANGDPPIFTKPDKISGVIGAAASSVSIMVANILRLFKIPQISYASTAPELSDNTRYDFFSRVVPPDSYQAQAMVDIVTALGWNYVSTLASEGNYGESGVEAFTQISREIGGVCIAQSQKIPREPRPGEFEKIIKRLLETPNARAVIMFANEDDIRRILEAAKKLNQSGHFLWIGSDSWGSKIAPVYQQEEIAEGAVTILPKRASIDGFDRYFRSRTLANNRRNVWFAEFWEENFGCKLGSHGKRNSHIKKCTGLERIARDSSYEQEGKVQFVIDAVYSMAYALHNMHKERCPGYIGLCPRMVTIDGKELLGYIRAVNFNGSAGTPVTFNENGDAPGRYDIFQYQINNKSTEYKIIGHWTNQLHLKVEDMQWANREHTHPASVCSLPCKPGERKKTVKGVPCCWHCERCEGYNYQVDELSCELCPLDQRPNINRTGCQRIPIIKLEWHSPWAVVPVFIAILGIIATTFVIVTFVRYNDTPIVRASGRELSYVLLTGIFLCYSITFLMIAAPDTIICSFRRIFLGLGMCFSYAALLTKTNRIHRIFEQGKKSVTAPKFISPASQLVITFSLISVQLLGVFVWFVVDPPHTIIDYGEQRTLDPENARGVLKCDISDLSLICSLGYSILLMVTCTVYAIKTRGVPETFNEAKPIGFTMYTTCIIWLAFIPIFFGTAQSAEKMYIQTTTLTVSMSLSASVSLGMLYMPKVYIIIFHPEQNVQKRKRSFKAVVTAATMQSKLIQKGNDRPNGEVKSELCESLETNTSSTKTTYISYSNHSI
For the molecule `CCOc1ccccc1NC(=S)NC(=O)CCCOc1ccc(Cl)cc1Cl`, the z-score was -0.0571. Then `Cc1sc2ncnc(SCC(=O)NC(=O)NCc3ccco3)c2c1C`, with 2.66.

In the case of `Cc1cccc(C(=O)Nc2ccccc2C(=O)OCC(=O)Nc2ccc(C#N)cc2)c1`, the z-score was 2.11. With `Cc1cccc(C(=O)NC(=S)NNC(=O)Cc2ccccc2)c1`, the z-score is 1.8.

As for `O=C(CSc1ncnc2c1oc1ccccc12)NCC1CCCO1` (stereo unspecified), the z-score is -0.215. Next, `CC1(C)CC(=O)c2cn3nc(C(F)(F)F)nc3nc2C1`: -0.129; `CCOC(=O)C1CCCN(C(=O)c2cc(-c3ccc(C)cc3)on2)C1` (stereo unspecified): -0.235; `Cc1cc(NC(=O)CSc2nc(C3CC3)nc3sc(C)c(C)c23)no1`: 12.4 (active). Next, `CCc1ccc(OCC(O)CN2CCC(CN3C(=O)c4cccc5cccc(c45)C3=O)CC2)cc1` (stereo unspecified): -0.57.

Turning to `CS(=O)(=O)N(CC(=O)N1CCN(c2ccccc2)CC1)c1ccc(Cl)c(C(F)(F)F)c1`, the z-score amounted to -0.0753. Turning to `Cc1ccc(C)c(NC(=S)NNC(=O)c2csc3c2CCC(C)C3)c1` (stereo unspecified), the z-score was 13.8 (active).

`C=C(C)[C@H]1CC=C(C)/C(=N/NC(=O)CNc2ccccc2OC)C1`: the z-score is 0.284. With `COc1ccc(C(=O)NC(=S)N2CCCCC2)cc1[N+](=O)[O-]`, the z-score is 1.25. Next, `CCC(=O)n1nc(-c2cccnc2)nc1NCc1ccc(OC)cc1`: -5.08 (active); `Cc1cc(/C=C2/C(=O)NN(c3ccccc3)C2=O)c(C)n1-c1cccc(O)c1`: -0.338; `S=c1[nH]nc(CSCc2ccc(Cl)cc2Cl)n1-c1ccccc1`: 15.5 (active).

For `CNc1ccc(Br)cc(C(=O)/C=C/c2ccc(OC)cc2OC)c1=O`, the z-score was -0.255.

`O=C(Nc1ccc(N2CCN(C(=O)c3ccco3)CC2)cc1)c1ccc2c(c1)OCO2` registered a z-score of 0.192. Then `C/C(=N\NC(=O)c1cccc(C)c1)c1cccc(NC(=O)c2ccco2)c1`, with -0.159; and `S=C(Nc1ccc(Cl)cc1Cl)N1CCOCC1`, with -0.325.

Consider `O=C(O)CC(Cc1ccccc1)c1ccc2c(c1)OCO2` (stereo unspecified), for which the z-score is 0.249. As for `Cc1cccc(N=c2oc3cc(O)ccc3cc2C(N)=O)c1`, the z-score was 0.0144. Then `CCCOc1cccc(C(=O)NC(=S)Nc2ccccc2)c1`, with 0.0309; and `CCOC(=O)C1CCCN(C(=O)c2cn(CC(C)C)c(=O)c3cc(OC)c(OC)cc23)C1` (stereo unspecified), with -0.759.

Take `Cc1ccc(OCC(=O)Nc2ccc(C)c(S(=O)(=O)N3CCCCC3)c2)c([N+](=O)[O-])n1`: the z-score is 6.89 (active).

With `O=C(O/N=C\c1ccc(N2CCCCC2)c([N+](=O)[O-])c1)c1cccc(C(F)(F)F)c1`, the z-score stood at 0.31. Then `CCC1CCCCN1S(=O)(=O)c1ccc(C(=O)Nc2nnc(-c3ccccc3Cl)o2)cc1` (stereo unspecified), with 1.12. Next, `CCC(=O)n1nc(-c2ccccc2)nc1N`: -0.874. The molecule `CCC1CCCCN1C(=O)CSc1nc2c([nH]c3ccccc32)c(=O)n1C` (stereo unspecified) had a z-score of 0.357.

Take `c1cn(CC2(Cn3ccnc3)COC2)cn1`: the z-score was 3.15 (active). Then `COC(=O)CCC(=O)Nc1ccc(C)cc1OC(=O)CCC(=O)OC`, with 0.273; and `COc1ccc(C(=O)NC(=S)N2CCC(C)CC2)cc1`, with 14.2 (active); and `O=c1[nH]c2cccnc2n1Cc1ccco1`, with 0.26. Turning to `C=CCc1ccc(OCC(O)COCC)c(OC)c1` (stereo unspecified), the z-score is -0.12. Next, `CN=C1SC(CC(=O)Nc2sc(C)c(C)c2C(=O)OC)C(=O)N1C` (stereo unspecified): -0.51. Then `COc1ccc(CN(C)CC(=O)NC(=O)NCc2ccccc2)cc1OC`, with 5.52 (active); and `COc1cc2cc(C(N)=O)c(N)nc2cc1OC`, with -0.0702; and `O=C(OCCN1C(=O)c2cccc3c(N4CCOCC4)ccc(c23)C1=O)c1ccc(Cl)cc1Cl`, with -0.884. Consider `CC(C)CCn1c(CN2CCN(Cc3ccccc3)CC2)nc2c1c(=O)[nH]c(=O)n2C`, for which the z-score is 5.8 (active). Take `C=C(C)C1CC=C(C)/C(=N\NC(=O)CCc2ccccc2)C1` (stereo unspecified): the z-score was -0.339. Next, `Cc1cccc(C)c1OCC(=O)Nc1oc(-c2ccccc2)c(-c2ccccc2)c1C#N`: -0.376; `Cc1ccc2c(c1)nc(NCCO)n2C`: -0.14. Next, `CCn1c(N)c(C(=O)NCc2ccco2)sc1=S`: 4.44 (active). With `COCCSc1nnc(-c2cccc(C#N)c2)n1C`, the z-score is 2.31. Then `Cc1ccc(C)c(OCCCC(=O)Nc2nccs2)c1`, with -0.0356.

For the molecule `COc1ccc2cc(C(c3nnnn3C3CCCCC3)N3CCCCCC3)c3nnnn3c2c1` (stereo unspecified), the z-score is -0.929. Next, `Cc1ccc(NC(=O)CSc2nccn2Cc2ccccc2)cc1C`: -0.465; `Cc1noc(/C=C/N(C)C)c1S(=O)(=O)N1CCCC(C(=O)NCc2ccc(Cl)cc2)C1` (stereo unspecified): -0.29; `CCn1c(O)c(N=NC2=NC(=O)CS2)c2ccccc21`: 0.217.

In the case of `CCC(=O)Nc1nnc(-c2ccc(OC)cc2)o1`, the z-score was -0.442. Then `Nc1nc2n(n1)C(c1cccs1)CC(c1ccc(F)cc1)N2` (stereo unspecified), with 6.13 (active).

Turning to `Cc1ccc(S(=O)(=O)Nc2cccc3cccnc23)cc1`, the z-score was -0.731.

In turn, `NC(=O)CSc1nc2cc([N+](=O)[O-])ccc2n1-c1cccc(C(F)(F)F)c1` showed a z-score of 0.159.

As to `Cc1ccc(-c2nnc(SCC(=O)N3CCN(c4ccccc4)CC3)o2)cc1`, the z-score is -1.07.

As for `C[N+]1(CC2COC3(CCCCC3)O2)CCCC1` (stereo unspecified), the z-score is -0.214. Then `O=C1C=C(NCc2ccccc2)CCC1`, with -0.0868. Then `CCOc1ccc(C2=C(C=Nc3c(C)n(C)n(-c4ccccc4)c3=O)C(c3ccc(F)cc3)c3ccccc3O2)cc1` (stereo unspecified), with 1.53; and `Clc1ccc(CSc2nnc(-c3ccccn3)n2Cc2ccco2)c(Cl)c1`, with 0.104. Then `CCOC(=O)c1oc2ccccc2c1NC(=O)COc1ccc(F)cc1`, with -0.456; and `Cc1ccc(-c2cc(-c3ccccc3)[nH]c(=S)c2C#N)cc1`, with 3.09 (active). Regarding `COc1cc(CNCCc2c[nH]c3ccccc23)ccc1OCc1ccccc1F`, the z-score was 0.911. Next, `N=c1n(Cc2ccccc2)c2ccccc2n1CC(O)c1ccco1` (stereo unspecified): 0.39.

Regarding `CCCNC(=O)CCC(=O)Nc1ncc(-c2ccc(C)cc2)n1C`, the z-score is -0.382.

In turn, `COc1cc(NC(=O)c2ccc(COc3ccccc3Br)o2)cc(OC)c1OC` had a z-score of -0.932. In turn, `CCOC(=O)NC1(NCC(C)C)Oc2ccccc2O1` yielded a z-score of -0.313. The molecule `CC(NC(=O)c1ccccc1)C(=O)NC1=NCCS1` (stereo unspecified) returned a z-score of 0.0634. Consider `c1nc(NCC2CCCO2)c2[nH]cnc2n1` (stereo unspecified), for which the z-score is 0.26. Then `Fc1ccc(CNC(=S)Nc2ccc(Cl)cc2)cc1`, with 0.385. Consider `Cc1cccc(C)c1-n1c(C)cc(/C=C2\NC(=O)NC2=O)c1C`, for which the z-score is -0.96. Next, `Cc1ccc(C2=[N+]([O-])C3(CCCCC3=O)N(O)C2(C)C)cc1` (stereo unspecified): 0.0871. Next, `O=C(Nc1ccc2c(c1)OCCO2)C1CCN(c2cnccn2)CC1`: 2.51; `O=C(/C=C/c1ccccc1)NC(NC(=S)Nc1cccc(Cl)c1)C(Cl)(Cl)Cl` (stereo unspecified): 1.36; `COc1cc(C(=O)CSc2nncn2C)cc(OC)c1OC`: -0.245. Then `CN(C)S(=O)(=O)N(CC(=O)Nc1cccc(F)c1)c1ccccc1`, with 0.587; and `O=C(NC(=S)Nc1ncc(Br)cc1Br)c1cncc(Br)c1`, with 0.278. For `CCCC1COC(Cn2cncn2)(c2ccc(C)cc2)O1` (stereo unspecified), the z-score is 10.6 (active). Then `Cc1c(NC(=O)C(=O)/C=C(/O)c2ccccc2)c(=O)n(-c2ccccc2)n1C`, with -0.309; and `O=C(CNc1ccc(C(F)(F)F)cc1[N+](=O)[O-])OCC(=O)c1ccccc1`, with -0.875. Then `CC1(C)Cc2c(sc3c2c(=N)n(Cc2ccco2)c(=O)n3Cc2ccccc2)CO1`, with -0.918; and `CS(=O)(=O)N(CC(=O)NCc1ccco1)c1ccc(Cl)c(C(F)(F)F)c1`, with 4.31 (active). For `O=C(COC(=O)c1cccc([N+](=O)[O-])c1)c1ccc(OCc2ccccc2)cc1`, the z-score turned out to be -0.231.

With `COc1ccc(CCNC(=O)c2nc3ncccn3n2)cc1OC`, the z-score is 0.169. Take `N#Cc1cc([N+](=O)[O-])cnc1Nc1ccccc1`: the z-score stood at -0.521. Then `Cc1nn(-c2ccccc2)c(N2CCCC2)c1/C=N/NC(=S)Nc1ccccc1F`, with 2.42; and `Cn1c(N2CCOCC2)nc2c1c(=O)n(Cc1ccc(Cl)cc1)c(=O)n2C`, with -0.42. Next, `COn1c(=O)c(-c2ccc(Cl)cc2)[n+]([O-])c2ccccc21`: -0.503; `O=C(Nc1cccc(NC(=O)c2cccs2)c1)c1ccco1`: -0.313. Then `CC(Oc1ccc(Cl)cc1)C(=O)N/N=C/c1ccsc1` (stereo unspecified), with 11.6 (active); and `COc1ccccc1NC(=O)c1ccc(N)cc1`, with 0.511; and `S=c1[nH]nc(-c2ccco2)n1Cc1ccccc1`, with 0.271. With `CCN(CC)CCN(Cc1cc2cc(C)ccc2[nH]c1=O)C(=S)NCc1ccco1`, the z-score is 0.381. Then `O=C(CSc1cccc2cccnc12)OCC(=O)c1ccccc1`, with 0.45; and `O=C(CSc1n[nH]c(-c2ccco2)n1)Nc1sc2c(c1C(=O)Nc1ccccc1)CCCC2`, with -0.294. Next, `Fc1ccc(NC(=S)NCCc2ccccc2)c(F)c1F`: 2.71. Then `Cc1ccc(C(=O)NC(=S)NNS(=O)(=O)c2ccc(C)cc2)cc1`, with 0.234; and `Cc1nnc(NC(=O)CSc2nc(C(C)C)nc3sc(C)c(C)c23)s1`, with -0.837; and `CCOC(=O)c1c(NC(=O)C2C3C=CC(C3)C2C(=O)O)sc2c1CCC(CC)C2` (stereo unspecified), with 3.71 (active). For `COc1ccc(C)cc1S(=O)(=O)N(C)CC(=O)N1CCCCCC1`, the z-score is -0.534.

`COc1ccc(S(=O)(=O)N(CCc2ccccc2)CC(=O)O)cc1`: the z-score came out at 2.73. Next, `CN1/C(=C\C(=S)NC(=O)c2ccc([N+](=O)[O-])cc2)C(C)(C)c2ccccc21`: 0.213.

In the case of `N#C/C(=C\c1ccc(N2CCCC2)c([N+](=O)[O-])c1)c1nc2ccccc2[nH]1`, the z-score is 0.221. Next, `COc1ccc(OC)c(NC(=O)CSc2ncccn2)c1`: -0.134; `Cc1ccc2c(c1)C1CCCC3C1N2CC(=O)N3Cc1ccccc1` (stereo unspecified): -0.338. As to `Cc1ccc(C2CC2c2n[nH]c(=S)n2-c2cccc(Cl)c2)cc1` (stereo unspecified), the z-score is 0.358. Next, `CCOc1ccc(Nc2ncnc(N)n2)cc1`: 4.23 (active); `Cc1ccc(-c2cc(N)n(Cc3ccc(Cl)cc3)n2)cc1`: -0.532. Then `CNC(=S)N/N=C/c1ccc2c(c1)OCCO2`, with 0.205. Then `CC(C)Oc1cccc(C(=O)NC(=S)Nc2cccc(NC(=O)c3ccccc3Cl)c2)c1`, with -0.41.

With `O=C(Nc1cc(C(=O)N2CCCC2)ccc1N1CCCC1)c1ccccc1`, the z-score is -1.7. Then `Cc1cc(NC(=O)CSc2nnc(-c3cccnc3)n2N)no1`, with -0.404. Regarding `CC(C)C(c1nnnn1Cc1ccco1)N1CCN(C2CCCC2)CC1` (stereo unspecified), the z-score is -0.255.
